Measured values published in PubChem BioAssay (NCI).
About 83,000 compounds went through this panel and 20% of them were active in at least one assay; those are over-represented in the sample as a whole.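 Negative percent growth values reflect cell death: -40 means 40% of the cells present at the start died, and -100 means all died.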 Active and inactive are the calls of the source. Rule for the calls: active = growth percent below 10; inactive = the rest.

Legend:
Assay in all cases: NCI-60 one-dose screen, 48 h (100 = growth as untreated, 0 = no growth, -100 = all killed)
Conditions in all cases: 10 µM unless noted
HCT-15 colon = tested on: HCT-15 colon
HT29 colon = tested on: HT29 colon
SNB-75 CNS = tested on: SNB-75 CNS
SNB-19 CNS = tested on: SNB-19 CNS
U251 CNS = tested on: U251 CNS
PC-3 prostate = tested on: PC-3 prostate
SK-MEL-5 melanoma = tested on: SK-MEL-5 melanoma
UACC-62 melanoma = tested on: UACC-62 melanoma
LOX IMVI melanoma = tested on: LOX IMVI melanoma
SK-MEL-28 melanoma = tested on: SK-MEL-28 melanoma

Measured: growth

Cc1cccc(-c2cc(O)c(C(=O)N3CCOCC3)s2)c1
inactive: HCT-15 colon 21.4% | HT29 colon 52.2% | SNB-75 CNS 33.5% | SNB-19 CNS 31.5% | U251 CNS 28.6% | PC-3 prostate 60.5% | SK-MEL-5 melanoma 26% | UACC-62 melanoma 34.5% | LOX IMVI melanoma 33.2% | SK-MEL-28 melanoma 56.9%

COc1ccc(N=c2nc3sc4cc(Cl)ccc4n3c(N)c2C#N)cc1
inactive: HCT-15 colon 99.5% | HT29 colon 36.1% | SNB-75 CNS 36.9% | SNB-19 CNS 82% | U251 CNS 79% | PC-3 prostate 58.5% | SK-MEL-5 melanoma 14.9% | UACC-62 melanoma 69.3% | LOX IMVI melanoma 83% | SK-MEL-28 melanoma 45.8%

C/C(Cc1ccc(Cl)cc1)=C(/c1ccc(Cl)cc1)c1ccc(OCCN(C)C)cc1
active: HCT-15 colon 2.19% | HT29 colon 8.12% | LOX IMVI melanoma -88%
inactive: SNB-75 CNS 68.7% | SNB-19 CNS 69.4% | U251 CNS 38.2% | PC-3 prostate 58.1% | SK-MEL-5 melanoma 67.5% | UACC-62 melanoma 82% | SK-MEL-28 melanoma 84.4%

O=C1Nc2ccccc2/C1=N/N=C/c1ccc(OC2OC(CO)C(O)C(O)C2O)cc1 (stereo not given)
inactive: HCT-15 colon 105% | HT29 colon 103% | SNB-75 CNS 96.8% | SNB-19 CNS 100% | U251 CNS 106% | PC-3 prostate 105% | SK-MEL-5 melanoma 103% | UACC-62 melanoma 101% | LOX IMVI melanoma 101% | SK-MEL-28 melanoma 108%

CCCCCCCCCCCCCCCCCC1=NCCN1C(=O)OCCO
inactive: SNB-75 CNS 45.1% | SNB-19 CNS 75.9% | PC-3 prostate 28.4% | SK-MEL-5 melanoma 80.3% | UACC-62 melanoma 59.6% | LOX IMVI melanoma 27.8% | SK-MEL-28 melanoma 61.3%
active: HCT-15 colon -8.42% | HT29 colon -47.6% | U251 CNS -46%

CCCCCCNc1cc(C)nc2ccc(OC)cc12
inactive: HCT-15 colon 60.9% | HT29 colon 19.6% | SNB-75 CNS 89.2% | SNB-19 CNS 77.1% | U251 CNS 55.1% | PC-3 prostate 65.9% | SK-MEL-5 melanoma 35% | UACC-62 melanoma 64.1% | LOX IMVI melanoma 61.4% | SK-MEL-28 melanoma 67.9%

Nc1ccn(C2OC(F)(CO)C(O)C2F)c(=O)n1 (stereo not given)
inactive: HCT-15 colon 63.1% | HT29 colon 48.3% | SNB-75 CNS 68.3% | SNB-19 CNS 36.8% | U251 CNS 29.8% | PC-3 prostate 50.1% | SK-MEL-5 melanoma 47.4% | UACC-62 melanoma 49.3% | LOX IMVI melanoma 73.1% | SK-MEL-28 melanoma 74.3%

Nc1ccc(S(=O)(=O)Nc2ccsc2-c2nc(-c3ccccc3)no2)cc1
inactive: HCT-15 colon 34.1% | HT29 colon 11.8% | SNB-75 CNS 54.8% | SNB-19 CNS 69.3% | U251 CNS 41.7% | PC-3 prostate 53.1% | SK-MEL-5 melanoma 65.9% | UACC-62 melanoma 50.7% | LOX IMVI melanoma 68% | SK-MEL-28 melanoma 71.2%

O=C(O)C1C[C@](O)(c2ccc(F)cc2)[C@@H](c2ccc(F)cc2)O1 (stereo not given in full)
inactive: HCT-15 colon 131% | HT29 colon 120% | SNB-75 CNS 114% | SNB-19 CNS 97.5% | U251 CNS 110% | PC-3 prostate 85.9% | SK-MEL-5 melanoma 129% | UACC-62 melanoma 108% | LOX IMVI melanoma 111% | SK-MEL-28 melanoma 129%

CCNCCNc1cc(-c2ccc(C(F)(F)F)cc2)c(C#N)c2nc3cc(Cl)c(Cl)cc3n12
active: HCT-15 colon -80.1% | HT29 colon -85.5% | SNB-75 CNS -93.7% | SNB-19 CNS -62.7% | U251 CNS -94% | PC-3 prostate -88.4% | SK-MEL-5 melanoma -98.9% | UACC-62 melanoma -63.3% | LOX IMVI melanoma -74% | SK-MEL-28 melanoma -96.5%

Cc1cc(-c2noc(C(F)(F)F)n2)ccc1N1CCN(c2cc(C(=O)N(C)C)no2)CC1
inactive: HCT-15 colon 70.3% | HT29 colon 78.3% | SNB-75 CNS 73% | SNB-19 CNS 64.1% | U251 CNS 71.9% | PC-3 prostate 56.8% | UACC-62 melanoma 62.1% | LOX IMVI melanoma 62.4% | SK-MEL-28 melanoma 84.8%
active: SK-MEL-5 melanoma 2.91%

COc1ccc(-c2cc(-c3cc(OC)ccc3OC)[nH]c(=O)c2C#N)cc1
inactive: HCT-15 colon 62.8% | HT29 colon 38.1% | SNB-75 CNS 56.4% | SNB-19 CNS 68.1% | U251 CNS 39.5% | PC-3 prostate 72.6% | SK-MEL-5 melanoma 40.1% | UACC-62 melanoma 47.7% | LOX IMVI melanoma 44.6% | SK-MEL-28 melanoma 74.8%

CSc1nc(N)c(CNC(C)c2ccccc2)c(=O)n1C (stereo not given)
inactive: HCT-15 colon 104% | HT29 colon 105% | SNB-75 CNS 93.4% | SNB-19 CNS 98.9% | U251 CNS 95% | PC-3 prostate 101% | SK-MEL-5 melanoma 113% | UACC-62 melanoma 98.8% | LOX IMVI melanoma 92.3% | SK-MEL-28 melanoma 109%

CN(CCC(=O)/C(=C\c1ccccc1)c1ccc(Cl)cc1)Cc1ccccc1
active: HCT-15 colon 2.09% | HT29 colon 9.63% | U251 CNS -10.3% | UACC-62 melanoma -36.6% | LOX IMVI melanoma -58.3% | SK-MEL-28 melanoma 9.17%
inactive: SNB-75 CNS 60.3% | SNB-19 CNS 23% | PC-3 prostate 45% | SK-MEL-5 melanoma 58.7%

COc1cc2oc3cc(C)oc(=O)c3c2cc1OC
inactive: HCT-15 colon 91.9% | HT29 colon 91.5% | SNB-75 CNS 103% | SNB-19 CNS 86.8% | U251 CNS 102% | PC-3 prostate 98.4% | SK-MEL-5 melanoma 95.1% | UACC-62 melanoma 90.9% | LOX IMVI melanoma 103% | SK-MEL-28 melanoma 115%

C=CCN1C(=O)[C@]2(SC1=S)[C@H](c1cccc(Cl)c1)CN(C)[C@]21C(=O)NC2C=CC(Cl)=C[C@H]21 (stereo not given in full)
inactive: HCT-15 colon 27% | HT29 colon 27.9% | SNB-75 CNS 44.4% | SNB-19 CNS 59.9% | U251 CNS 67.8% | SK-MEL-5 melanoma 42% | UACC-62 melanoma 36.1% | LOX IMVI melanoma 13.3% | SK-MEL-28 melanoma 64.1%
active: PC-3 prostate 7.5%

C(=C\c1nc2ccccc2[nH]1)/c1nc2ccccc2[nH]1
inactive: HCT-15 colon 100% | HT29 colon 103% | SNB-75 CNS 86.2% | SNB-19 CNS 109% | U251 CNS 106% | PC-3 prostate 90% | SK-MEL-5 melanoma 92.8% | UACC-62 melanoma 91.1% | LOX IMVI melanoma 98.1% | SK-MEL-28 melanoma 104%

CN(C)c1ccc(/C=C/c2c(F)cccc2F)cc1
inactive: HCT-15 colon 98.6% | HT29 colon 92.3% | SNB-75 CNS 88.4% | SNB-19 CNS 105% | U251 CNS 89.9% | PC-3 prostate 81.7% | SK-MEL-5 melanoma 94.9% | UACC-62 melanoma 97.9% | LOX IMVI melanoma 88.1% | SK-MEL-28 melanoma 109%

Cc1[nH]c(-c2nc3ccccc3[nH]2)c(C)c1C(=O)N1CCc2sccc2C1
inactive: HCT-15 colon 90% | HT29 colon 96% | SNB-75 CNS 78.6% | SNB-19 CNS 89.4% | U251 CNS 97.9% | PC-3 prostate 87.3% | SK-MEL-5 melanoma 88.8% | UACC-62 melanoma 87.8% | LOX IMVI melanoma 93.3% | SK-MEL-28 melanoma 94.5%

CCCCOC(=O)c1ccc(NC(=O)C(C)N2CCOCC2)cc1 (stereo not given)
inactive: HCT-15 colon 108% | HT29 colon 79.5% | SNB-75 CNS 107% | SNB-19 CNS 99.5% | U251 CNS 93.2% | PC-3 prostate 72.7% | SK-MEL-5 melanoma 104% | UACC-62 melanoma 95.1% | LOX IMVI melanoma 101% | SK-MEL-28 melanoma 112%

Cn1ccc(Cc2cnc(N)s2)n1
inactive: HCT-15 colon 104% | HT29 colon 97.5% | SNB-75 CNS 93.3% | SNB-19 CNS 98.9% | U251 CNS 97.5% | PC-3 prostate 98.8% | SK-MEL-5 melanoma 101% | UACC-62 melanoma 100% | LOX IMVI melanoma 103% | SK-MEL-28 melanoma 106%

COc1ccc(CN2C(=O)/C(=C\c3cc(OC)c(OC)c(OC)c3)c3ccccc32)cc1
active: HCT-15 colon -55.8% | HT29 colon 0.194% | SNB-75 CNS 8.57% | U251 CNS -73.6% | SK-MEL-5 melanoma -25.1% | UACC-62 melanoma -8.88% | LOX IMVI melanoma -76% | SK-MEL-28 melanoma -34.9%
inactive: SNB-19 CNS 60.3% | PC-3 prostate 10.9%

O=C1c2ccccc2C(=O)c2cc(Cn3cc[n+](Cc4ccc5ccccc5c4)c3)ccc21
inactive: HCT-15 colon 98.1% | HT29 colon 73.1% | SNB-75 CNS 62.8% | SNB-19 CNS 79.5% | U251 CNS 85.8% | PC-3 prostate 38.8% | SK-MEL-5 melanoma 68.3% | UACC-62 melanoma 61.1% | LOX IMVI melanoma 94.9% | SK-MEL-28 melanoma 94.5%

Nc1c(-c2nc3ccc(Br)cc3c(=O)[nH]2)nnn1-c1ccccc1
inactive: HCT-15 colon 79% | HT29 colon 58.8% | SNB-75 CNS 79.5% | SNB-19 CNS 70.6% | U251 CNS 38.6% | PC-3 prostate 73.4% | SK-MEL-5 melanoma 102% | UACC-62 melanoma 93.9% | LOX IMVI melanoma 80.4% | SK-MEL-28 melanoma 96.2%

COC(=O)/C(=C\c1ccc(OC)cc1)C(=O)N1c2ccccc2Sc2ccccc21
active: SNB-75 CNS 2.37%
inactive: HCT-15 colon 24% | HT29 colon 15.3% | SNB-19 CNS 66.9% | U251 CNS 50.3% | PC-3 prostate 53% | SK-MEL-5 melanoma 41.5% | UACC-62 melanoma 19.5% | LOX IMVI melanoma 50.6% | SK-MEL-28 melanoma 50.9%

COc1ccccc1NC(=O)Nc1ccc(-c2nc3ccccc3o2)cc1
inactive: HCT-15 colon 96.9% | HT29 colon 132% | SNB-75 CNS 109% | SNB-19 CNS 94.8% | U251 CNS 93.6% | PC-3 prostate 95.6% | SK-MEL-5 melanoma 92.6% | UACC-62 melanoma 98.7% | LOX IMVI melanoma 97.9% | SK-MEL-28 melanoma 111%

COc1ccc(/C=C2\C=C(c3ccccc3)N(CCc3ccccc3)C2=O)cc1OC
inactive: HCT-15 colon 60.9% | HT29 colon 38.6% | SNB-19 CNS 43.3% | U251 CNS 15.9% | PC-3 prostate 54.4% | SK-MEL-5 melanoma 38.5% | UACC-62 melanoma 54.5% | SK-MEL-28 melanoma 76.7%
active: SNB-75 CNS -7.78% | LOX IMVI melanoma 2.28%
